This passage reports outcome results from PubChem BioAssay AID504882 (Broad Institute, 2011).

Structures are written as SMILES. The whole screen tested about 1,200 compounds, of which about 290 (24%) were called active. Inconclusive results (about 9%) are left out. How the calls were made is not given here. These entries were drawn from the full list. Measured potencies and affinities stand elsewhere.

A short description of the assay: LCL viability reduction – cell-based, plate reader, cherry-picks, set 2, cytotoxicity control, dose response (AID 504882). The following applies: EBV lymphoblastoid cells (LCL) viability; series mostly up to 19.5 µM.
`CCOc1ccc(NC(=O)Cn2cc(C(=O)CC)c3ccccc32)cc1`: the outcome was inactive.
Under `O=C(NC(Cc1c[nH]c2ccccc12)C(=O)Nc1ccc(F)c([N+](=O)[O-])c1)c1cccs1` (stereo not given) stands “inactive”; under `COc1ccc(/C=N/Nc2cc(OC)ncn2)cc1`, “inactive”; under `Cc1ccc(C)c(S(=O)(=O)N2CCN(CC(=O)N3CCc4ccccc4C3)CC2)c1`, “inactive”.
The result for `Cc1ccc(NC(=S)Nc2cccc(S(=O)(=O)Nc3c(C)n(C)n(-c4ccccc4)c3=O)c2)cc1` reads “inactive”; that for `O=C1N[C@@H](Cc2c[nH]c3ccccc23)COC(=O)[C@H](Cc2ccc(F)cc2)C/C=C\C[C@H]1CC(=O)N(CCO)Cc1ccccc1`, “inactive”; that for `O=C(Nc1ccc(N2CCOCC2)cc1)c1cnccn1`, “inactive”.
`O=C(Nc1ccc(CN2CCOCC2)cc1)c1cc2ccccn2n1`: the result was inactive.
The result for `CSc1nc(N)nc(SCC(=O)C23CC4CC(CC(C4)C2)C3)c1C#N` reads “inactive”; that for `COc1ccc(C2CC(C(F)(F)F)n3ncc(C(=O)NCc4cccnc4)c3N2)cc1OC` (stereo not given), “inactive”; that for `O=C(CN1C(=O)c2ccccc2C1=O)NNC1=NS(=O)(=O)c2ccccc21`, “inactive”.
Under `CCOc1cccc(CNc2nnnn2C)c1` stands “inactive”; under `COc1ccc(/C=C/c2nc3ccccc3c(=O)o2)cc1`, “inactive”; under `CCCC(=O)NCCCc1nc2ccccc2n1C`, “inactive”.
Under `Nc1nc2ccccc2n1C(=O)c1ccccc1` stands “inactive”; under `CC(C)(C)n1nc(-c2ccc(Cl)cc2)c2c(N)ncnc21`, “inactive”.
As to `O=C(CCNc1cccc(F)c1)c1cc2ccccc2o1`, the compound was classed as inactive.
For `CCc1cc(=O)oc2c(CNCc3c(F)cccc3Cl)c(O)ccc12`, the outcome was inactive.
`Cc1cc(N2CCCC2=O)cc(C)c1S(=O)(=O)Nc1c(C)nn(C)c1C`: the compound was classed as inactive.
The result for `O=C(C=C1SCCS1)/C=C/c1ccco1` reads “inactive”; that for `CC(C)(C)c1ccc(C(=O)Nc2nnc(SCC(=O)NCC3CCCO3)s2)cc1` (stereo not given), “inactive”; that for `Cc1cc(NC(=O)CSc2ccnc(=O)[nH]2)no1`, “inactive”.
As to `CC(C)Cc1ccc([C@H](C)C(=O)O)cc1`, the call was inactive.
Under `CS(=O)(=O)N(CC(=O)Nc1ccc(F)cc1F)C1CCCCC1` stands “inactive”; under `O=C1CCC(C(=O)N2CCCCCC2)CN1CCc1ccc(Cl)cc1` (stereo not given), “inactive”.
The result for `O=C1/C(=C/c2cccnc2)SC(=S)N1Cc1ccco1` reads “inactive”; that for `S=C1SCN(Cc2ccccc2)CN1Cc1ccco1`, “inactive”; that for `CC(C)NC(=O)N(C)C[C@H]1Oc2c(NC(=O)Nc3ccc4c(c3)OCO4)cccc2C(=O)N([C@H](C)CO)C[C@@H]1C`, “inactive”.
Take `O=C1CCCN2N=C(SCC(=O)Nc3ccc(Br)cc3)SC2=N1`: the outcome was inactive.
`COc1ccc(S(=O)(=O)NCCc2csc(-c3cccnc3)n2)cc1`: the call was inactive.
Under `CC1Cc2ccccc2N1c1ncnc(N)c1[N+](=O)[O-]` (stereo not given) stands “inactive”; under `CC(=O)Nc1ccc(NC(=O)C(c2ccccc2)c2ccccc2)cc1`, “inactive”.
The result for `O=C(Cc1ccc(Cl)cc1)NCC(=O)N1CCCCC1` reads “inactive”.
Under `CCOC(=O)c1cn2nc(N3CCCC3)ccc2n1` stands “inactive”; under `COc1cc(/C=N/NC(=O)c2cc(C34CC5CC(CC(C5)C3)C4)[nH]n2)ccc1O`, “inactive”.
`COc1cc2cc(C(=O)Nc3ccc4c(c3)OCCO4)[nH]c2cc1OC`: the outcome was inactive.
The result for `O=C(Nc1cc(S(=O)(=O)N2CCOCC2)ccc1Cl)c1ccncc1` reads “inactive”; that for `COC(=O)[C@H](C)[C@H]1C[C@]1(C)[C@H](NC(=O)OCc1ccccc1)c1ccccc1`, “inactive”; that for `COc1ccccc1N1CCN(CCCNC(=O)C2CCCN(c3ncnc4c3nc3n4CCCCC3)C2)CC1` (stereo not given), “inactive”.
The result for `Cc1ccsc1/C=N/NC(=O)c1ccc2c(c1)OCCO2` reads “inactive”; that for `CC(=O)c1c(C)[nH]c(C(=O)Nc2ccc(C)cn2)c1C`, “inactive”; that for `CCOC(=O)c1sc(NC(=O)CNCc2ccccn2)c(C(=O)OCC)c1C`, “inactive”.
Consider `Cc1cccn2c(=O)c(C=NCCO)c(NCc3ccco3)nc12`, for which the outcome was inactive.
Under `Clc1ccccc1C1=Nn2c(nnc2-c2ccncc2)SC1` stands “inactive”; under `Cc1ccc(C(=O)Nc2cccc(C(F)(F)F)c2)cc1Nc1ncnc2nc[nH]c12`, “inactive”.
Under `c1cncc(CNc2ncnc3ccc(-c4ccoc4)cc23)c1` stands “inactive”; under `Cc1sc2ncn(CC(=O)N3CCC(C(N)=O)CC3)c(=O)c2c1S(=O)(=O)N1CCOCC1`, “inactive”.
Take `Cc1ccc(N2CCN(C3=NC(=O)/C(=C\c4cn[nH]c4-c4ccccc4)S3)CC2)cc1`: the compound was called inactive.
Under `CC1CCN(C(=O)/C(=C\c2cccs2)NC(=O)c2ccccc2)CC1` stands “inactive”.
Under `C=CCN(c1ccc(C(=O)Nc2ccc3c(c2)n(C)c(=O)n3C)cc1)S(C)(=O)=O` stands “inactive”; under `COC(=O)c1cccc(COC(=O)c2ccccc2NC(=O)c2ccco2)c1`, “inactive”.
The result for `C[C@]12CC[C@@H]3c4ccc(OS(=O)(=O)O)cc4CC[C@H]3[C@@H]1CCC2=O` reads “inactive”; that for `COc1ccccc1C(=O)NC(=O)CSc1nnc(N)s1`, “inactive”; that for `c1csc(CNc2ncnc3ccc(-c4ccoc4)cc23)c1`, “inactive”.
In the case of `COc1ccc(C(=O)CSc2nnc(Cc3ccccc3)o2)cc1`, the outcome was inactive.
The result for `CC[C@H]1OC(=O)[C@H](C)[C@@H](O[C@H]2C[C@@](C)(OC)[C@@H](O)[C@H](C)O2)[C@H](C)[C@@H](O[C@@H]2O[C@H](C)C[C@H](N(C)C)[C@H]2O)[C@](C)(O)C[C@@H](C)C(=NOCOCCOC)[C@H](C)[C@@H](O)[C@]1(C)O` reads “inactive”.
The result for `N=C1S/C(=C\c2ccccc2)C(=O)N1c1ccc(F)cc1` reads “inactive”; that for `CCC(=O)OC1c2ccccc2C(=O)N1Cc1ccccc1` (stereo not given), “inactive”.
The result for `CNc1ccc(Br)cc(C(=O)/C=C/c2cc(OC)ccc2OC)c1=O` reads “inactive”; that for `CC(=O)/C=C/c1ccccc1O`, “inactive”; that for `CNc1ccc(Br)cc(C(=O)/C=C/c2cccc(OC)c2)c1=O`, “inactive”.
Regarding `COC(=O)C1=C(C)N(CCCC(=O)O)C(=O)NC1c1cccc(Cl)c1Cl` (stereo not given), the outcome was inactive.
Under `O=C(CSc1nnc(NC(=O)c2ccc3c(c2)OCO3)s1)NCc1ccco1` stands “inactive”.
For the compound `CCOc1ccc(C(=O)Nc2nnc(SCC(=O)NCC3CCCO3)s2)cc1` (stereo not given), the compound was classed as inactive.
Under `COc1ccc(C(=O)OCC(=O)c2c[nH]c3ccccc23)cc1OC` stands “inactive”.
In the case of `O=C1NC(=O)/C(=C\c2ccc(OCc3cccc(C(=O)O)c3)c(Cl)c2)N1`, the result was inactive.
As for `O=C(CN(Cc1cccs1)C(=O)CNS(=O)(=O)c1ccccc1)NCc1ccco1`, the result was inactive.
The result for `Cc1ccc(S(=O)(=O)N2CCN(C(=O)CSc3nnnn3C)C2)cc1` reads “inactive”; that for `O=C(O)/C=C/c1ccc(Cn2ccnc2)cc1`, “inactive”.
Consider `Cc1ccccc1NC(=O)CN1C(=O)S/C(=C\c2cccn2-c2cccc(C(=O)O)c2)C1=O`, for which the compound was called inactive.
The result for `CC(C)[C@H](N[C@@H](C)c1ccccc1)c1c(O)ccc2ccccc12` reads “inactive”; that for `O=C(C1CC1)N1N=C(c2ccc(Br)cc2)CC1(O)C(F)(F)F` (stereo not given), “inactive”; that for `CN1CCN(CCOc2ccc(Cc3ccccc3)cc2)CC1`, “inactive”.
Under `CN(C)S(=O)(=O)c1ccc(Cl)c(C(=O)NCCNC(=O)c2cc(S(=O)(=O)N(C)C)ccc2Cl)c1` stands “inactive”; under `CCCc1cc(=O)c2c(O)ccc(OC)c2o1`, “inactive”; under `O=c1cc(C2CCCCC2)[nH]c(=O)[nH]1`, “inactive”.
Under `CC(=O)OCC(=O)[C@@]1(O)CC[C@H]2[C@@H]3CCC4=CC(=O)CC[C@]4(C)[C@H]3[C@@H](O)C[C@@]21C` stands “inactive”.
With `O=C(/C=C/Nc1cccc(C(F)(F)F)c1)C(F)(F)F`, the call was inactive.
The result for `O=C(CN1CCN(S(=O)(=O)c2ccc(F)cc2)CC1)Nc1cccc(C(F)(F)F)c1` reads “inactive”; that for `O=C(c1ccco1)N1CCN(S(=O)(=O)/C=C/c2ccccc2)CC1`, “inactive”; that for `O=C(Nc1ncccc1O)c1ccc(S(=O)(=O)NCc2ccco2)cc1`, “inactive”.
Under `CCOC(=O)C1=C(C)N(C)C(=O)NC1c1ccccc1OC` (stereo not given) stands “inactive”; under `Cc1cc(=S)[nH]c2ccccc12`, “inactive”.
The result for `CC(=O)Oc1ccc(C(=O)Nc2cccnc2)cc1` reads “inactive”; that for `CC(C)CCNC(=O)C1CCN(S(=O)(=O)c2ccc3c(c2)CC(C)N3C(=O)C2CC2)CC1` (stereo not given), “inactive”.
As for `Cc1ccc2c(c1)N(CC(=O)N1CCCC1)C(=O)c1cccnc1O2`, the compound was called inactive.
Under `Cc1ccc(S(=O)(=O)N[C@H](C(=O)N2CCC(C(=O)N[C@@H](CC(=O)O)C(=O)O)CC2)C(C)C)cc1` stands “inactive”.
For `Cc1ccc(C(=O)Nc2ccc3c(c2)OCCO3)cc1`, the outcome was inactive.
Under `Cc1ccc(NC(=O)c2ccc3c(c2)OCCO3)nc1` stands “inactive”; under `COc1ccc(OC)c(NC(=O)COC(=O)COc2ccc(Nc3ccccc3)cc2)c1`, “inactive”; under `Cc1cc(C)c(S(=O)(=O)N2CCN(C(=O)c3ccccc3OCc3c(C)noc3C)CC2)c(C)c1`, “inactive”.
Under `O=C(NCc1ccccc1Cl)C1CCCN1S(=O)(=O)c1ccc(F)cc1` (stereo not given) stands “inactive”; under `Cc1ccc(/C=C/c2nc3ccccc3s2)s1`, “inactive”; under `COc1ccc(C=NNc2nc3ccccc3s2)cc1`, “inactive”.
The result for `N/C(=N\OC(=O)c1ccccc1)c1ccccn1` reads “inactive”; that for `C[C@@H]1CN([C@@H](C)CO)S(=O)(=O)c2ccc(/C=C/c3ccccc3)cc2O[C@@H]1CN(C)Cc1ccc(C(=O)O)cc1`, “inactive”; that for `O=C(NC1=NCCS1)c1cc2ccccc2o1`, “inactive”.
With `COc1ccc(C(=O)Nc2nnc(SCC(=O)NC3CC3)s2)cc1`, the result was inactive.
For `c1ccc(-c2cn3c4c(sc3n2)CCCC4)cc1`, the call was inactive.
Under `Cc1cc(C)n2nc(CC(=O)NC3CCCCCC3)nc2n1` stands “inactive”.
Under `Cc1nc(SCC(=O)c2cccc([N+](=O)[O-])c2)n[nH]1` stands “inactive”; under `COc1ccc2cc3c(N)nn(C(=O)c4cccc([N+](=O)[O-])c4)c3nc2c1`, “inactive”.
Under `CCn1c(SC(C)C)nnc1-c1c[nH]c2ccccc12` stands “inactive”; under `CC(=O)c1cccc(NC(=O)Nc2ccc(C(=O)N3CCOCC3)cc2)c1`, “inactive”.
For `COc1ccc(-c2csc(Nc3cccc(C)n3)n2)cc1OC`, the outcome was inactive.
